Test results reported in PubChem BioAssay (EPA / NIEHS).
The source holds several records for some structures; these can differ, active in one and inactive in another. Active and inactive are the calls of the source. Rule for the calls: active = hit-call score of the fitted dose curve at least 0.9, where 1 is the maximum; inactive = score below 0.9.

Key:
[1] = target: Transcription factor E2F1 (Homo sapiens) (UniProt Q01094); assay: ATG_E2F_CIS: Attagene CIS-FACTORIAL HepG2 Assay for human E2F Transcription Factor 1 (AID 2282935); conditions: HepG2 Attagene cis-reporter, E2F reporter RNA transcripts; actives raise or lower the signal
Procedure, shortened: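 HepG2 cells transiently transfected with multiplexed cis-element reporter units, dosed for 24 h. Reporter mRNA measured by RT-PCR, 6-FAM primer-extension labeling, HpaI digestion and capillary electrophoresis; bidirectional fit versus DMSO baseline.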

[2] = ATG_E_Box_CIS: Attagene CIS-FACTORIAL HepG2 Assay for human Enhancer Box (E-box) (AID 2282936); conditions: HepG2 E-box cis-reporter transcription, actives raise or lower the signal
Procedure, shortened: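 HepG2 cells transiently transfected with multiplexed cis-element reporter units sensing endogenous transcription factor activity; 24 h compound exposure. Reporter mRNA measured by RT-PCR, 6-FAM primer extension, HpaI digestion and capillary electrophoresis; bidirectional fit versus DMSO.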

[3] = ATG_M_61_CIS: Attagene CIS-FACTORIAL HepG2 Assay for M61 Transcription Factor (Internal Marker) (AID 2282937); conditions: HepG2 Attagene CIS-FACTORIAL M61 internal marker reporter; actives raise or lower the signal
Procedure, shortened: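 HepG2 cells transiently transfected with multiplexed cis-promoter reporter units reporting endogenous transcription factor activity, measured 24 h after dosing. Reporter mRNA quantified by RT-PCR and capillary electrophoresis; bidirectional fit against DMSO baseline.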

[4] = ATG_EGR_CIS: Attagene CIS-FACTORIAL HepG2 Assay for human Early Growth Response 1 (EGR1) (AID 2282938); conditions: HepG2 Attagene CIS-FACTORIAL EGR reporter mRNA; actives raise or lower the signal
Procedure, shortened: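 HepG2 cells transiently transfected with cis-element-driven multiplexed reporter units, dosed for 24 h. EGR1-element reporter mRNA quantified by RT-PCR, 6-FAM labelling, HpaI digestion and capillary electrophoresis; bidirectional fit versus DMSO.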

[5] = ATG_M_19_CIS: Attagene CIS-FACTORIAL HepG2 Assay for M19 Transcription Factor (Internal Marker) (AID 2282939); conditions: HepG2 Attagene CIS-FACTORIAL M19 internal marker reporter; actives raise or lower the signal
Procedure, shortened: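 HepG2 cells transiently transfected with cis-regulated multiple reporter transcription units were dosed for 24 h; reporter mRNA was quantified by RT-PCR, 6-FAM primer-extension labelling, HpaI digestion and capillary electrophoresis, with bidirectional fitting against DMSO baseline.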

[6] = ATG_ERE_CIS: Attagene CIS-FACTORIAL HepG2 Assay for Estrogen Response Element (ERE) (AID 2282940); conditions: HepG2 ERE cis-reporter, Attagene RNA transcript; actives raise or lower the signal
Procedure, shortened: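 HepG2 cells transiently transfected with cis-promoter-driven multiplexed reporter transcription units report endogenous TF activity. After 24 h compound exposure, reporter mRNA is quantified by RT-PCR with capillary electrophoresis fluorescence; bidirectional fitting versus DMSO baseline.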

[7] = ATG_Ets_CIS: Attagene CIS-FACTORIAL HepG2 Assay for human Erythroblast Transformation Specific (ETS) (AID 2282941); conditions: HepG2 ETS cis-reporter transcription, actives raise or lower the signal
Procedure, shortened: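 Human HepG2 hepatoma cells were transiently transfected with promoter-driven reporter constructs and treated for 24 hours. Reporter transcripts were quantified by RT-PCR with fluorescent primer extension; bidirectional curve fitting used DMSO as reference.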

[8] = target: Hepatocyte nuclear factor 3-beta (Homo sapiens) (UniProt Q9Y261); assay: ATG_FoxA2_CIS: Attagene CIS-FACTORIAL HepG2 Assay for human Forkhead box A2 (FOXA2) (AID 2282942); conditions: HepG2 cis-reporter transcription factor activity, 24 h; actives raise or lower the signal
Procedure, shortened: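 HepG2 transiently transfected with a multiplexed cis-promoter reporter library read endogenous FOXA2 activity. After 24 h compound exposure, reporter mRNA was quantified by RT-PCR, HpaI digestion and capillary electrophoresis. Bidirectional fit against DMSO.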

[9] = ATG_FoxO_CIS: Attagene CIS-FACTORIAL HepG2 Assay for human Forkhead box O (FoxO) (AID 2282943); conditions: HepG2 Attagene cis-reporter, FoxO element, mRNA; actives raise or lower the signal
Procedure, shortened: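 24 h chemical exposure, HepG2 with transient cis-MRTU transfection. RNA extraction, oligo(dT) RT, reporter-specific PCR, primer-extension labelling, HpaI digestion, CE fragment analysis; bidirectional fit, DMSO baseline.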

[10] = ATG_GATA_CIS: Attagene CIS-FACTORIAL HepG2 Assay for human GATA Binding Protein (AID 2282944); conditions: HepG2 GATA cis-element reporter, Attagene multiplex mRNA; actives raise or lower the signal
Procedure, shortened: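 HepG2 cells transiently transfected with multiplexed cis-element reporter units reflecting endogenous transcription factor activity; reporter mRNA measured after 24 h dosing by RT-PCR, 6-FAM labeling, HpaI digestion and capillary electrophoresis. Bidirectional fitting versus DMSO baseline.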

Sequence of Transcription factor E2F1 (Homo sapiens) (Q01094 whole entry, looked up): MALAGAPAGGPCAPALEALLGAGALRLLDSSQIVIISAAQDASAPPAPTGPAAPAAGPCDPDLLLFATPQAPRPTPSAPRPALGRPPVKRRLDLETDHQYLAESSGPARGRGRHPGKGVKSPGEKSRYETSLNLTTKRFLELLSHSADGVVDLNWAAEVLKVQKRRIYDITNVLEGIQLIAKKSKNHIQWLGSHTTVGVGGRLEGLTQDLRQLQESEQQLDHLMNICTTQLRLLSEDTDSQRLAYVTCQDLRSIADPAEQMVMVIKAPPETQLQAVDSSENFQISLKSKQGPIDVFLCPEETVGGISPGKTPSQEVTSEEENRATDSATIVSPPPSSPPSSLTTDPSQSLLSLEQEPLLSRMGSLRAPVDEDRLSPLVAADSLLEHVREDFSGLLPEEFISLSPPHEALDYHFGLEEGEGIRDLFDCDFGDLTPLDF
Sequence of Hepatocyte nuclear factor 3-beta (Homo sapiens) (Q9Y261 whole entry, looked up): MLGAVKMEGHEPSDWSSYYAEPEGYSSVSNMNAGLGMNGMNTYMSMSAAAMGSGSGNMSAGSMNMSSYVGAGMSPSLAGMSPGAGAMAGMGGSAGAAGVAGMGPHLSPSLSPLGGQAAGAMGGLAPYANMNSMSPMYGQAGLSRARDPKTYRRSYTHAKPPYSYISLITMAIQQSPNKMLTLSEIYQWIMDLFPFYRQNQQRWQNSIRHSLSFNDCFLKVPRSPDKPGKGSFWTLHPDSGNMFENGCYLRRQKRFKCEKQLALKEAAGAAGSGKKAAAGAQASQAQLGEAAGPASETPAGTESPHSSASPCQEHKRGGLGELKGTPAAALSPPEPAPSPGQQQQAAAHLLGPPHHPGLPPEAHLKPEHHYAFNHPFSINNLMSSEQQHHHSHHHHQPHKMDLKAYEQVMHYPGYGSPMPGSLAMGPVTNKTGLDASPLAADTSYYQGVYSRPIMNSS

SMILES | outcome [1] | outcome [2] | outcome [3] | outcome [4] | outcome [5] | outcome [6] | outcome [7] | outcome [8] | outcome [9] | outcome [10] | AC50 [2] | AC50 [6] | AC50 [9]
CS(C)(=O)=O | inactive | inactive | inactive | inactive | inactive | inactive | inactive | inactive | inactive | inactive | – | – | –
CC(C)=CCCC(C)CCOC(=O)C(C)C (stereo unspecified) | inactive | inactive | inactive | inactive | inactive | inactive | inactive | inactive | inactive | inactive | – | – | –
O=S(=O)(OCCOC(F)(F)F)C(F)(F)F | inactive | inactive | inactive | inactive | inactive | inactive | inactive | inactive | inactive | inactive | – | – | –
C1COCCN1 | inactive | inactive | inactive | inactive | inactive | inactive | inactive | inactive | inactive | inactive | – | – | –
CCCCCCCOC(=O)c1ccccc1C(=O)OCCCCCCC | inactive | inactive | inactive | inactive | inactive | inactive | inactive | inactive | inactive | inactive | – | – | –
CC(C)(C)C(=O)CC(=O)C(F)(F)C(F)(F)C(F)(F)F | inactive | inactive | inactive | inactive | inactive | inactive | inactive | inactive | inactive | inactive | – | – | –
Cc1cc(C)cc(O)c1 | inactive | inactive | inactive | inactive | inactive | inactive | inactive | inactive | inactive | inactive | – | – | –
O=C(Cl)C(F)(F)C(F)(F)C(F)(F)C(F)(F)C(F)(F)C(F)(F)C(F)(F)C(F)(F)F | inactive | inactive | inactive | inactive | inactive | inactive | inactive | inactive | inactive | inactive | – | – | –
FC(F)(F)C(F)(F)C(F)(F)C(F)(F)C(F)(F)C(F)(F)C(F)(F)C(F)(F)CCS | inactive | inactive | inactive | inactive | inactive | inactive | inactive | inactive | inactive | inactive | – | – | –
OCC(F)(F)C(F)(F)C(F)(F)C(F)F | inactive | inactive | inactive | inactive | inactive | inactive | inactive | inactive | inactive | inactive | – | – | –
O[Si](c1ccccc1)(c1ccccc1)c1ccccc1 | inactive | – | inactive | inactive | inactive | – | inactive | inactive | inactive | inactive | 15.8 µM (active) | 12.8 µM (active) | –
FC(F)(F)C(F)(F)C(F)(F)C(F)(F)C(F)(F)C(F)(F)CC1CO1 (stereo unspecified) | inactive | inactive | inactive | inactive | inactive | inactive | inactive | inactive | inactive | inactive | – | – | –
C=CC(F)(F)C(F)(F)C(F)(F)C(F)(F)C(F)(F)C(F)(F)C(F)(F)C(F)(F)C=C | inactive | inactive | inactive | inactive | inactive | – | inactive | inactive | inactive | inactive | – | 4.46 µM (active) | –
CCc1c(Br)c(Br)c(Br)c(Br)c1Br | inactive | inactive | inactive | inactive | inactive | inactive | inactive | inactive | inactive | inactive | – | – | –
[Co] | inactive | inactive | inactive | inactive | inactive | inactive | inactive | inactive | inactive | inactive | – | – | –
CC(C)c1ccccc1N | inactive | inactive | inactive | inactive | inactive | inactive | inactive | inactive | – | inactive | – | – | 152 µM (active)
Cc1cccc(N(C)C)c1 | inactive | inactive | inactive | inactive | inactive | inactive | inactive | inactive | inactive | inactive | – | – | –
CCCCCCOC(=O)c1ccccc1 | inactive | inactive | inactive | inactive | inactive | inactive | inactive | inactive | inactive | inactive | – | – | –
FC(F)(F)C(F)(F)C(F)(F)C(F)(F)C(F)(F)CCI | inactive | inactive | inactive | inactive | inactive | – | inactive | inactive | inactive | inactive | – | 51.2 µM (active) | –
C=C(C)C(=O)OCCC(F)(F)C(F)(F)C(F)(F)C(F)(F)C(F)(C(F)(F)F)C(F)(F)F | inactive | inactive | inactive | inactive | inactive | – | inactive | inactive | inactive | inactive | – | 13.8 µM (active) | –
O=C(O)C(F)(F)C(F)(F)C(F)(F)F | inactive | inactive | inactive | inactive | inactive | inactive | inactive | inactive | inactive | inactive | – | 150 µM (active) | –
Nc1cc(Cl)c(N)c(Cl)c1 | inactive | inactive | inactive | inactive | inactive | – | inactive | inactive | inactive | inactive | – | 7.29 µM (active) | –
CCCCOc1ccc(N)cc1 | inactive | inactive | inactive | inactive | inactive | inactive | inactive | inactive | inactive | inactive | – | – | –
